“And” between values parts separate entries of the source, which are not always exact repeats. Equal entries are not always repeated. Results filed as inconclusive are left out. Unmarked numbers belong to inactive results. The source made the active and inactive calls. Calls follow the shape of the dose curve; as a rule, active = well fitted curve in the direction sought with a large enough effect; inconclusive = small, poorly fitted or top-dose-only effect, or another doubt; inactive = no such curve, though single readings can be large; an effect the other way counts as inactive or inconclusive.

The target in the first assay is Cytochrome P450 3A7 (Homo sapiens) (UniProt P24462). In words: Cytochrome P450 family 3 subfamily A member 7 (CYP3A7) small molecule antagonists: luciferase biochemical qHTS assay (AID 1963596). Also: % is scaled to controls: 0 for no effect and ±100 for the full control effect; nearly all actives have a fitted effect of over 40% in size. Particulars: P450-Glo CYP3A7 enzyme luminescence, 1 h; series mostly up to 57.4 µM. The essentials: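 P450-Glo luminescent assay: CYP3A7 enzyme converts a proluciferin substrate to luciferin, detected by luciferase reagent; light proportional to activity. Compounds in DMSO preincubated 10 min with enzyme-substrate mix at room temperature, then NADPH regeneration added for 1 h.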
Cytochrome P450 3A7 (Homo sapiens), sequence (P24462 whole entry, looked up): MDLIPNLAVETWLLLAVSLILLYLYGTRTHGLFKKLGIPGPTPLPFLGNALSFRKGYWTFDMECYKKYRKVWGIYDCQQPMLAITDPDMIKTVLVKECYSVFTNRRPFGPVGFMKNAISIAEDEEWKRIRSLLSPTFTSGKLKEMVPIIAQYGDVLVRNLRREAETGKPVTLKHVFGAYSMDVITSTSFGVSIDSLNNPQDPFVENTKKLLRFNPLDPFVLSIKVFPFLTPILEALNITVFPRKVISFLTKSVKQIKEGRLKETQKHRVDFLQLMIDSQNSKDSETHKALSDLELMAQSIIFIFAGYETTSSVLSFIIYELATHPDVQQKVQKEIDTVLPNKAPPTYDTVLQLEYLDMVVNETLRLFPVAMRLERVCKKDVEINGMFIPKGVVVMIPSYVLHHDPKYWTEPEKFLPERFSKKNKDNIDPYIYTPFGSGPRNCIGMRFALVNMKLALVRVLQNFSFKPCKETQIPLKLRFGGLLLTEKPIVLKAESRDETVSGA
As for `O=C(O)Cc1ccc(-c2ccccc2)cc1`, the Potency entry was “inactive”.

As for `O=c1[nH]cnc2nc[nH]c12`, the Potency result was “inactive”.

As to `CO/N=C(/C(=O)N[C@@H]1C(=O)N2C(C(=O)[O-])=C(C[n+]3ccn4ncccc43)CS[C@H]12)c1nsc(N)n1`, the Potency entry is “inactive”.

Test system in the next assay: not listed separately
Nature of the assay: Viability qHTS for spleen associated tyrosine kinase inhibitor (SYKi) drug resistant MV4-11 cells (AID 1963824). Also: nearly all actives have a fitted effect of over 35% in size. Also: potency is read from the fitted curve at half-maximal effect. The following applies: SYKi-resistant MV4-11 viability, CellTiter-Glo, 72 h; series mostly up to 45 µM. The essentials: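 SYK inhibitor-resistant MV4-11 AML cells, 500 per well, added to predispensed compounds and incubated 72 hr at 37 C, 5% CO2. Viability measured by CellTiter-Glo luminescence after 10 min at room temperature.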
On the technique in general: qHTS replaces the single test concentration by a dilution series.
With `CCN(CC)CC(=O)Oc1ccc(NC(C)=O)cc1`, the Potency result is “inactive”.

As for `COC(=O)c1nc(Cl)c(Cl)nc1N`, the Potency is 0.596 µM (active).

As to `OC[C@@H](O)[C@@H](O)[C@H](O)[C@H](O)CO`, the Potency result was “inactive”.

In the case of `CC(=O)N(CC(O)CN(C(C)=O)c1c(I)c(C(=O)NCC(O)CO)c(I)c(C(=O)NCC(O)CO)c1I)c1c(I)c(C(=O)NCC(O)CO)c(I)c(C(=O)NCC(O)CO)c1I` (stereo not drawn), the Potency entry was “inactive”.

`O=c1[nH]c(=O)n([C@H]2C[C@H](O)[C@@H](CO)O2)cc1I`: the Potency is 5.25 µM (active).

Regarding `CC(C)(C)NC[C@H](O)COc1nsnc1N1CCOCC1`, the Potency result was “inactive”.

As to `Clc1ccccc1-c1nc(-c2ccncc2)no1`, the Potency is 11.9 µM (active).

`CCCCOCCOC(=O)c1cccnc1`: the Potency result is “inactive”.

In the case of `NC1CCN(c2cccc(Cl)n2)CC1`, the Potency entry was “inactive”.

As to `CC(=O)N[C@@H](Cc1ccc(O)cc1)C(=O)O`, the Potency entry was “inactive”.

In the case of `CC(=O)c1ccc(OCC(=O)N2CCCCC2)cc1`, the Potency entry is “inactive”.

As for `C=C(C)C(=O)OCC(O)CO` (stereo not drawn), the Potency result was “inactive”.

For `CC(=O)NO`, the Potency entry was “inactive”.

For `CC1(C)OC[C@@H](COC(=O)CCc2ccc(OC[C@@H](O)CNCCNC(=O)N3CCOCC3)cc2)O1`, the Potency result was “inactive”.

`N[C@@H](CCC(=O)N[C@@H](CS)C(=O)NCC(=O)O)C(=O)O`: the Potency result was “inactive”.

For `CN=C(N)NC(=O)Nc1c(C)cccc1C`, the Potency result was “inactive”.

For `COc1cc2nc(-c3cc(F)ccc3O)nc(N[C@@H]3CNC[C@H]3C(C)(C)O)c2cc1OC`, the Potency was 11.6 nM (active) and 5.3 nM (active).

`Nc1ncnc2c1ncn2Cc1c(F)cccc1Cl`: the Potency result was “inactive”.

Turning to `NCCS`, the Potency entry was “inactive”.

`CCN1CCN(Cc2ccc(NC(=O)c3ccc(C)c(NC(=O)c4cncc(-c5cccs5)c4)c3)cc2C(F)(F)F)CC1`: the Potency is 14.6 nM (active) and 26.3 nM (active).

Regarding `Cc1cc(=O)n(-c2ccccc2)n1C`, the Potency result was “inactive”.

Regarding `CCCC(=O)O[C@]1(C(=O)CO)CC[C@H]2[C@@H]3CCC4=CC(=O)CC[C@]4(C)[C@H]3[C@@H](O)C[C@@]21C`, the Potency entry is “inactive”.

Take `CC(=O)OCC(=O)Nc1cc(C#N)cc(NC(=O)COC(C)=O)c1Cl`: the Potency result is “inactive”.

Regarding `O=C(O)c1ccccc1OP(=O)(O)O`, the Potency entry is “inactive”.

For `COCCc1ccc(OCC2CO2)cc1` (stereo not drawn), the Potency result was “inactive”.

For `CCOc1cc2ncc(C#N)c(Nc3ccc(F)c(Cl)c3)c2cc1NC(=O)/C=C/CN(C)C`, the Potency is 0.235 µM (active).

On to `C[C@@H](O)[C@H]1C(=O)N2C(C(=O)O)=C(S[C@@H]3CN[C@H](C(=O)N(C)C)C3)[C@H](C)[C@H]12`, for which the Potency entry is “inactive”.

Turning to `Cc1cc(NS(=O)(=O)c2ccc(N)cc2)nc(C)n1`, the Potency entry was “inactive”.

`NC(=O)CCCCC1CCSS1` (stereo not drawn): the Potency result was “inactive”.

On to `O=c1[nH]c(=O)n([C@H]2C[C@H](O)[C@@H](CO)O2)cc1Br`, for which the Potency is 8.41 µM (active).

Take `CCOc1ccc(C(=O)OCCN(CC)CC)cc1`: the Potency result was “inactive”.

On to `NS(=O)(=O)c1ccc(Cl)c(S(N)(=O)=O)c1`, for which the Potency entry is “inactive”.

As to `COc1cc(C(=O)NCc2ccc(OCCN(C)C)cc2)cc(OC)c1OC`, the Potency entry is “inactive”.

Turning to `CCCN(CCC)CCc1cccc2c1CC(=O)N2`, the Potency result is “inactive”.

For `O=C(O)Cc1cccc(-c2cc(CCCCCCc3ccc(O[C@H]4O[C@H](CO)[C@@H](O)[C@H](O)[C@@H]4O)c(-c4cccc(CC(=O)O)c4)c3)ccc2O[C@H]2O[C@H](CO)[C@@H](O)[C@H](O)[C@@H]2O)c1`, the viability, % of control was 113% [at 0.588 µM].

On to `O=C(c1ccco1)N1CCNCC1`, for which the Potency result was “inactive”.

In the case of `O=C(c1ccccc1)C(O)c1ccccc1` (stereo not drawn), the Potency entry was “inactive”.

As for `O=C(O)Cc1ccc(-c2ccccc2)cc1`, the Potency result was “inactive”.

As for `O=c1[nH]cnc2nc[nH]c12`, the Potency entry is “inactive”.

Consider `CO/N=C(/C(=O)N[C@@H]1C(=O)N2C(C(=O)[O-])=C(C[n+]3ccn4ncccc43)CS[C@H]12)c1nsc(N)n1`, for which the Potency entry was “inactive”.

Test system in the next assay: not listed separately
Nature of the assay: Cellular viability qHTS for adrenocortical cancer (ACC) cell line SW-13 (AID 1963989). Also: nearly all actives have a fitted effect of over 65% in size. Also: potency is read from the fitted curve at half-maximal effect.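 As to activity (max response): cells grown in serum-free medium with ITS supplement; % is scaled to controls: 0 for no effect and ±100 for the full control effect.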 The following applies: SW-13 ACC cells viability, CellTiter-Glo, 48 h; activity (max response): stronger effect = lower value. The essentials:
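48 h treatment, SW-13 in ITS/DMEM serum-free; doses up to 46 uM; readout CellTiter-Glo luminescence; curve fit four-parameter logistic.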
Regarding `CCN(CC)CC(=O)Oc1ccc(NC(C)=O)cc1`, the activity (max response) was 13.2%.

Turning to `COC(=O)c1nc(Cl)c(Cl)nc1N`, the Potency is 8.2 µM (active).

On to `OC[C@@H](O)[C@@H](O)[C@H](O)[C@H](O)CO`, for which the activity (max response) is -5.63%.

`CC(=O)N(CC(O)CN(C(C)=O)c1c(I)c(C(=O)NCC(O)CO)c(I)c(C(=O)NCC(O)CO)c1I)c1c(I)c(C(=O)NCC(O)CO)c(I)c(C(=O)NCC(O)CO)c1I` (stereo not drawn): the activity (max response) was 14.1%.

For `O=c1[nH]c(=O)n([C@H]2C[C@H](O)[C@@H](CO)O2)cc1I`, the activity (max response) was -5.04% and -11.6%.

Take `CC(C)(C)NC[C@H](O)COc1nsnc1N1CCOCC1`: the activity (max response) was -5.85%.

In the case of `Clc1ccccc1-c1nc(-c2ccncc2)no1`, the activity (max response) was -7.1%.

For the compound `CCCCOCCOC(=O)c1cccnc1`, the activity (max response) was -1.25%.

For the compound `NC1CCN(c2cccc(Cl)n2)CC1`, the activity (max response) was 2.41%.

For the compound `CC(=O)N[C@@H](Cc1ccc(O)cc1)C(=O)O`, the activity (max response) was -8.88%.

For `CC(=O)c1ccc(OCC(=O)N2CCCCC2)cc1`, the activity (max response) is 7.54%.

Turning to `C=C(C)C(=O)OCC(O)CO` (stereo not drawn), the activity (max response) is -4.84%.

In the case of `CC(=O)NO`, the activity (max response) is 11.6%.

As to `CC1(C)OC[C@@H](COC(=O)CCc2ccc(OC[C@@H](O)CNCCNC(=O)N3CCOCC3)cc2)O1`, the activity (max response) was -0.309%.

In the case of `N[C@@H](CCC(=O)N[C@@H](CS)C(=O)NCC(=O)O)C(=O)O`, the activity (max response) is -1.28%.

As to `CN=C(N)NC(=O)Nc1c(C)cccc1C`, the activity (max response) is -3.82%.

On to `COc1cc2nc(-c3cc(F)ccc3O)nc(N[C@@H]3CNC[C@H]3C(C)(C)O)c2cc1OC`, for which the Potency was 6.31 µM (active).

As to `Nc1ncnc2c1ncn2Cc1c(F)cccc1Cl`, the activity (max response) is 6.36%.

Take `NCCS`: the activity (max response) was 16.9%.

In the case of `CCN1CCN(Cc2ccc(NC(=O)c3ccc(C)c(NC(=O)c4cncc(-c5cccs5)c4)c3)cc2C(F)(F)F)CC1`, the Potency was 2 µM (active).

On to `Cc1cc(=O)n(-c2ccccc2)n1C`, for which the activity (max response) was 4.16%.

Regarding `CCCC(=O)O[C@]1(C(=O)CO)CC[C@H]2[C@@H]3CCC4=CC(=O)CC[C@]4(C)[C@H]3[C@@H](O)C[C@@]21C`, the activity (max response) is -3.14%.

As for `CC(=O)OCC(=O)Nc1cc(C#N)cc(NC(=O)COC(C)=O)c1Cl`, the activity (max response) is -0.531%.

Turning to `O=C(O)c1ccccc1OP(=O)(O)O`, the activity (max response) is 16.4%.

Regarding `COCCc1ccc(OCC2CO2)cc1` (stereo not drawn), the activity (max response) was -2.52%.

As for `CCOc1cc2ncc(C#N)c(Nc3ccc(F)c(Cl)c3)c2cc1NC(=O)/C=C/CN(C)C`, the Potency is 0.631 µM (active).

For `C[C@@H](O)[C@H]1C(=O)N2C(C(=O)O)=C(S[C@@H]3CN[C@H](C(=O)N(C)C)C3)[C@H](C)[C@H]12`, the activity (max response) is 7.3% and 9.96%.

For `Cc1cc(NS(=O)(=O)c2ccc(N)cc2)nc(C)n1`, the activity (max response) was 9.61%.

For `NC(=O)CCCCC1CCSS1` (stereo not drawn), the activity (max response) was 9.98%.

Regarding `O=c1[nH]c(=O)n([C@H]2C[C@H](O)[C@@H](CO)O2)cc1Br`, the activity (max response) was -6.63%.

For the compound `CCOc1ccc(C(=O)OCCN(CC)CC)cc1`, the activity (max response) was -4.6%.

On to `NS(=O)(=O)c1ccc(Cl)c(S(N)(=O)=O)c1`, for which the activity (max response) is -3.32%.

With `COc1cc(C(=O)NCc2ccc(OCCN(C)C)cc2)cc(OC)c1OC`, the activity (max response) was -6.7%.

Turning to `CCCN(CCC)CCc1cccc2c1CC(=O)N2`, the activity (max response) was 8.18%.

`O=C(O)Cc1cccc(-c2cc(CCCCCCc3ccc(O[C@H]4O[C@H](CO)[C@@H](O)[C@H](O)[C@@H]4O)c(-c4cccc(CC(=O)O)c4)c3)ccc2O[C@H]2O[C@H](CO)[C@@H](O)[C@H](O)[C@@H]2O)c1`: the activity (max response) is 8.49%.

Regarding `O=C(c1ccco1)N1CCNCC1`, the activity (max response) was -4.62%.

For the compound `O=C(c1ccccc1)C(O)c1ccccc1` (stereo not drawn), the activity (max response) was 11.7%.

As to `O=C(O)Cc1ccc(-c2ccccc2)cc1`, the activity (max response) was 3.26%.

Turning to `O=c1[nH]cnc2nc[nH]c12`, the activity (max response) was 10.3%.

Take `CO/N=C(/C(=O)N[C@@H]1C(=O)N2C(C(=O)[O-])=C(C[n+]3ccn4ncccc43)CS[C@H]12)c1nsc(N)n1`: the activity (max response) was -7.2%.

These data come from PubChem BioAssay (NCATS).
